Data taken from PubChem BioAssay AID488922 (Johns Hopkins Ion Channel Center, 2010).
In all, about 310,000 compounds went through this assay and about 3,800 (1.2%) were called active.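 How the source made its calls: active means ratio B-score over 3 SD below the library mean, with starting fluorescence within 5 SD of its mean; inactive means the rest, inconclusive results apart.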 The full list was thinned out, with actives kept by preference.

biological target: Potassium channel subfamily K member 9 (Homo sapiens) (UniProt Q9NPC2); assay: blockers of human TASK-3 (KCNK9) channel – HEK293 cells, thallium flux, primary screen (AID 488922); conditions: HEK293 KCNK9, FluxOR thallium flux fluorescence, at 10 µM; stronger effect = lower value;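 on B-score: negative B-score means less thallium flux so channel inhibition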
Sequence (Q9NPC2 whole entry, looked up): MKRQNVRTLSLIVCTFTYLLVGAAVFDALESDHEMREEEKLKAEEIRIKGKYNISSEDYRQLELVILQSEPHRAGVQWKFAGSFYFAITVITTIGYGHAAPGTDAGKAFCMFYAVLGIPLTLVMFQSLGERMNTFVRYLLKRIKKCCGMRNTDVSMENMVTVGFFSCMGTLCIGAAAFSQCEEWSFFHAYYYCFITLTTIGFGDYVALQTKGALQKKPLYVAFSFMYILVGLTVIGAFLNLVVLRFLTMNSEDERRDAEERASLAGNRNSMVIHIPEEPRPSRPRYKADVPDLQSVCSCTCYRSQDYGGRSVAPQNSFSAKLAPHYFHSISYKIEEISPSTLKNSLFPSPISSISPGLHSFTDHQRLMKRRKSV

B-score, active:
Cc1cc(C)cc(C(=O)N2CCN=C2SCc2ccc([N+](=O)[O-])cc2)c1 -7.18, C=CCOc1ccc(/C=N/NC(=O)C(C)Sc2ccccn2)cc1OCC (stereo not given) -8.3, O=C(Nc1ccc(Br)c2cccnc12)c1ccc(Cn2cc([N+](=O)[O-])cn2)o1 -12.7, COc1ccc(OC)c(-c2csc(-c3cccs3)n2)c1 -11.7, COc1ccc(C2CC(c3cccs3)=NN2c2ccccc2)cc1 (stereo not given) -11.3, NC(N)=Nc1nc(-c2ccccc2)c2cc(Cl)ccc2n1 -6.86

B-score, inactive:
CC1CCC2(CC1)NC(=O)N(CC(=O)c1cccn1C)C2=O (stereo not given), C/C=N/N(c1ccccc1)c1ccccc1, O=C(N/N=C/c1cccnc1)c1cc2ccccc2cc1O, Cc1ccc(OCC(=O)Nc2ccc(NC(=O)c3cccs3)cc2)c(C)c1, C[C@H](NC(=O)c1nc[nH]c1C(=O)NCC(=O)OC(C)(C)C)C(=O)OCc1ccccc1, CC1(c2ccccc2)CC(C)(C)N(C(=O)c2cc([N+](=O)[O-])cc([N+](=O)[O-])c2)c2ccccc21 (stereo not given), Cn1nc(-c2ccccc2)c(CO)c1Sc1ccccc1, CC(C)CN(C(=O)COC(=O)c1ccc2ccccc2c1)c1c(N)n(Cc2ccccc2)c(=O)[nH]c1=O, CC(=O)N1CCN(c2ccccc2NC(=S)NC(=O)c2cc3ccccc3o2)CC1, CCCn1nc(Oc2nc(NC(C)C)nc(N(C)C)n2)ccc1=O, CCc1nc(SCC(=O)NNC(=O)c2ccc(C)cc2)c2ccccc2n1, C/C(=N\N(C)C)c1ccc(OCCOc2ccc([N+](=O)[O-])cc2)cc1, COc1ccccc1Cn1c(CO)nc2ccccc21, COc1ccc(-c2csc(-c3cccs3)n2)cc1OC, CCN(/N=C/c1ccc(N(C)C)cc1)c1nc2ccccc2[nH]1, CC(CC(=O)Nc1cc(C(F)(F)F)ccc1Cl)c1ccccc1 (stereo not given), CC(C)(C)c1ccc(CN2C(=O)c3ccccc3S2(=O)=O)cc1, COc1cccc(-c2coc3cc4oc(=O)c(CC(=O)O)c(C)c4cc23)c1, O=C(Nc1ccccc1Cl)Nc1cccc2cccnc12, Cc1cc(C)cc(NC(=O)C2CCCN(S(=O)(=O)c3ccc4[nH]c(=O)ccc4c3)C2)c1 (stereo not given), COc1ccccc1C(=O)NCCn1cc(SCC(=O)NCc2ccco2)c2ccccc21, CC1Cc2ccccc2N1S(=O)(=O)c1c(N)n(C)c(=O)n(C)c1=O (stereo not given), O=C(NCC1CCCO1)c1cc2c([nH]c3ccccc32)c(-c2ccc(F)cc2)n1 (stereo not given), Cc1sc2nc(CSCC(=O)NC3CCCCC3)[nH]c(=O)c2c1C
